Assay outcomes as filed in PubChem.
Sampled rows, rich in hits. Any-hit rate of the full collection: about 19%.
Gal4-VP16 FLuc: inhibits Gal4-VP16 luciferase reporter, ROR gamma counter-screen; Potency, µM (titrated, usually from 53.6 µM), inactives show at the highest dose activity, negative = inhibition, usual class: inhibitors; AID 2546; Drosophila S2 Gal4-VP16 UAS-luciferase, luminescence, 20 h; 310,000 compounds, 3.5% hits;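 note: Gal4-VP16 expression switched on by copper sulfate through the metallothionein promoter; nearly all actives have a fitted effect of over 50% in size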
TDP1 cell noCPT: qHTS for Inhibitors of human tyrosyl-DNA phosphodiesterase 1 (TDP1): qHTS in cells in absence of CPT | Potency, µM (doses to about 46.2 µM), for inactives: at the highest dose activity change, negative = growth inhibition, usual class: inhibitors | AID 686978, 2013 | 420,000 compounds, 15% hits | DT40 Tdp1-/- hTDP1 cells, no CPT, ATP luminescence, 48 h; note: nearly all actives have a fitted effect of over 55% in size
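A cellular qHTS used chicken DT40 cells lacking endogenous Tdp1 but carrying stably transfected human TDP1. Compounds were applied without camptothecin, and cell growth kinetics were judged by ATP-dependent luminescence after ≥48 hr.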
RORgamma inh: ROR gamma (mouse) transcription inhibition; Potency, µM (series often up to 53.6 µM), without a hit: at the top dose activity change, negative = inhibition, most hits filed as inhibitors; Drosophila S2 Gal4-RORgamma UAS-luciferase reporter, 20 h; 310,000 compounds, 5.4% hits; AID 2551; P51450; note: nearly all actives have a fitted effect of over 60% in size
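Luminescence from a UAS-regulated Photinus luciferase reporter in stably transfected Drosophila Schneider cells is measured; decreased signal marks ROR gamma inhibition. Fusion expression is induced by 700 uM copper sulfate for 20 hr.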
TDP1 block: TDP1 (human) enzyme inhibition; recombinant TDP1, AlphaScreen DNA substrate cleavage; 350,000 compounds, 0.28% hits; Potency, µM (titrated, usually from 130 µM), inactives show top-dose activity change, negative = inhibition, most hits filed as inhibitors; Q9NUW8; note: nearly all actives have a fitted effect of over 40% in size
Target sequence (Q9NUW8 whole entry, looked up): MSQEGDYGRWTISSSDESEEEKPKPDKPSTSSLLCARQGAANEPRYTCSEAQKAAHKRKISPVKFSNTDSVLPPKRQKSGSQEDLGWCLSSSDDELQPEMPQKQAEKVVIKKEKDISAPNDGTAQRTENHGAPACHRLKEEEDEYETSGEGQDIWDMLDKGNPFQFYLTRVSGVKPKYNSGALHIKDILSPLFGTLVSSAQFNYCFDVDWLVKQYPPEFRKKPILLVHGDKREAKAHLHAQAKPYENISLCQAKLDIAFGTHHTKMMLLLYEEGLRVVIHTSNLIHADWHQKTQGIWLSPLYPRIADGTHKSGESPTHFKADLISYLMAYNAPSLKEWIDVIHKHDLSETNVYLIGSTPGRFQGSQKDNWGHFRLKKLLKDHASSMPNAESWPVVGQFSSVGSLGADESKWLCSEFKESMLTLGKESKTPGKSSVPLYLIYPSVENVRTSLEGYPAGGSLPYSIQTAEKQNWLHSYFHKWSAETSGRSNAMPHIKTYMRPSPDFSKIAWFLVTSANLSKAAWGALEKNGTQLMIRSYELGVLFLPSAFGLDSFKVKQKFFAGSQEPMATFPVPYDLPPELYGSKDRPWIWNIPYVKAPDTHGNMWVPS
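Signal: AlphaScreen proximity between streptavidin donor and anti-FITC acceptor beads on intact substrate. Reaction: Tdp1 1 nM, substrate 15 nM final, 5 min RT after 15 min compound preincubation.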
TDP1 cell CPT: DT40-hTDP1 cell growth loss with CPT. chicken DT40 Tdp1-/-;hTDP1 cells + 20 nM CPT, ATP luminescence, 48 h. Potency, µM (doses to about 46.2 µM), for inactives: top-dose activity change, negative = growth inhibition, actives largely listed as inhibitors. 420,000 compounds, 12% hits. AID 686979; note: nearly all actives have a fitted effect of over 55% in size
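Cell growth measured by CellTiter-Glo luminescence after a minimum 48 h, 37 C compound exposure with 20 nM CPT in Tdp1-knockout DT40 cells stably expressing hTDP1, seeded 400/well; qHTS titration format.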
Numbers without * were called inactive; ? = inconclusive; nt = not tested or not shown; ! = not active in a repeat; [ ] = remark or other dose. Calls come from the whole dose curve; as a rule, active = well fitted curve in the direction sought with a large enough effect; inconclusive = small, poorly fitted or top-dose-only effect, or another doubt; inactive = no such curve, though single readings can be large; an effect the other way counts as inactive or inconclusive. % is set by controls: 0 for no effect and ±100 for the full control effect; potency is the fitted concentration of half-maximal effect.

SMILES	Gal4-VP16 FLuc	TDP1 cell noCPT	RORgamma inh	TDP1 block	TDP1 cell CPT
CCn1nnnc1SCC(=O)N1c2ccccc2NC(=O)CC1C (stereo not given)	nt	0.3%	nt	-3.2%	-2.7%
COc1ccc(SCc2cc(=O)c3cc(Cl)ccc3[nH]2)cc1	nt	3.66µM*	nt	2.7%	20.6µM*
O=C(NC1CCC(=O)N(CCOc2ccccc2)CC1)OCc1ccccc1 (stereo not given)	7.4%	11.2µM*!	4.8%	nt	?
CC(C)CN(CCCNC(=O)CN1C(=O)CSc2ccc(S(=O)(=O)N3CCOCC3)cc21)CC(C)C	-4.1%	8.9%	3.8%	0.0%	-6.0%
CCn1c(=NC(=O)CSC(C)=O)sc2cc(F)ccc21	6.6%	18.4µM*	?	7.1%	?
Cc1cc(Nc2cccc(Cl)c2Cl)n2ncnc2n1	?	-28.0%	12.6µM*	nt	-4.2%
Cc1oc(C)c2c(=O)ccc3c(c12)OC(N)=C(C#N)C3c1ccc(F)cc1 (stereo not given)	-13.7%	?	-26.1%	1.1%	?
Clc1ccc(/C=C/c2ccc3ccccc3n2)c(Cl)c1	nt	?	nt	nt	-5.9%
CC(=O)N(C)c1ccc(OCC(O)CN(Cc2ccco2)S(=O)(=O)c2ccc(C)cc2)cc1 (stereo not given)	3.6%	?	16.3%	10.2%	?
N#Cc1c(NC(=O)/C=C/c2ccco2)sc2c1CCCC2	?	0.411µM*	?	-4.1%	0.231µM*
CC1(C)Cc2c(c(-c3ccccc3)nc3[nH][nH]c(=O)c23)CO1	9.9%	8.7%	-11.1%	10.9%	-1.2%
CNC(=S)Nc1cccc(Cl)c1C	?	5.6%	12.6µM*	-2.4%	11.3%
COc1cccc(NS(=O)(=O)c2ccc3c(c2)CCCN3C(=O)C2CCC2)c1	nt	?	nt	6.6%	23.1µM*
COc1ccc(C(=O)/C=C2/C(=O)Nc3ccccc32)cc1	?	4.11µM*	10µM*	nt	9.2µM*
COc1ccc(OC)c(S(=O)(=O)Nc2ccc(O)c3ccccc23)c1	3.6%[0.365 µM]	3.26µM*	10µM*	7.9%	2.06µM*
CCOc1ccc(Oc2c(C)oc3cc(O)ccc3c2=O)cc1	-3.7%	-13.6%	25.1%	4.9%	1.8%
CCC1=C2CC[C@H]3C(=O)N(C)C(=O)[C@H]3[C@H]2[C@@]2(Cc3ccccc3)C(=NCCc3c[nH]c4ccccc34)OC(=O)N2C1=O	-8.1%	nt	44.8%	12.9%	nt
CCCC#Cc1ccc2c(c1)O[C@H](CN(C)C(=O)CC1CC1)[C@H](C)CN([C@@H](C)CO)S2(=O)=O	nt	18.4µM*	nt	nt	?
O=C(Nc1ccc2nc(SCC(=O)N3CCOCC3)sc2c1)c1cccc(Cl)c1	nt	18.4µM*	nt	-0.5%	14.6µM*
O=C(NC(=S)NCc1ccccc1)c1cccc(Cl)c1	7.08µM*	?	6.31µM*	1.3%	-6.5%
COc1ccc(C(=O)/C=C/c2ccccc2)c(O)c1	-4.0%	23.1µM*	-42.8%	6.0%	?
Cn1c(=O)c2c(nc(-c3ccccc3)n2C)n(Cc2ccccc2)c1=O	-1.2%	20.6µM*	25.5%	-0.6%	16.4µM*
Cn1cc(CCC(=O)N2CCCC(CCC(=O)NCc3ccccc3F)C2)cn1 (stereo not given)	5.8%	-3.2%	1.8%	1.2%	-12.7%
O=C1N[C@@H](c2ccccc2)COC(=O)[C@H](Cc2ccc(F)cc2)CC/C=C/C[C@@H]1CC(=O)N(CCO)Cc1ccccc1	nt	16.4µM*	nt	1.5%	?
COc1ccc(NC(=O)C(NC(=O)OC(C)(C)C)C(C)OCc2ccccc2)cc1 (stereo not given)	0.1%	-13.5%	9.3%	5.7%	-26.9%
SMILES	Gal4-VP16 FLuc	TDP1 cell noCPT	RORgamma inh	TDP1 block	TDP1 cell CPT
COc1cc2oc(=O)cc(-c3cccc(-c4cccc(C)c4)c3)c2c(OC)c1OC	-3.7%	23.1µM*	10.0%	-2.6%[56.1 µM]	?
Cc1ccccc1C(=O)NC(=S)Nc1sc2c(c1C#N)CCCC2	11.2µM*	?	3.55µM*	1.1%	-29.4%
O=C(NC1CCCCC1)C(c1ccc(Cl)cc1)N1CCC2(CC1)OCCO2 (stereo not given)	-0.5%	-13.7%	10.6%	-0.9%	?
CC(C)CNC(=S)N(CCN(C)C)Cc1cc2cc3c(cc2[nH]c1=O)OCO3	-2.8%	5.17µM*	-22.4%	nt	?
CCN(CC1CCCN(CCc2cccc(F)c2)C1)C(=O)c1cc(C)oc1C (stereo not given)	6.7%	?	5.6%	6.2%	?
COc1cc(NC(=S)NC2CC2)c(OC)cc1Cl	?	?	10µM*	5.6%	?
O=C1C(=Cc2ccc(Cl)cc2)Cc2ccccc21	nt	-10.9%	nt	nt	-4.4%
Cc1ccc(NC(=O)C(C)c2ccc(-c3ccccc3)c(F)c2)cc1 (stereo not given)	?	7.31µM*	?	4.9%	?
CC(=O)Nc1cccc(C(=O)NNC(=O)c2n[nH]c(=O)c3ccccc23)c1	nt	-22.1%	nt	-2.2%	1.1%
CSC1(SC2=NCCN2)SC2(NCCN2)S1	nt	13µM*	nt	nt	10.3µM*
Fc1cc(F)cc(-c2oncc2-c2nnnn2-c2ccccc2)c1	20.1%	6.4%	2.0%	-2.5%	-13.2%
CC(C)Oc1ccc(F)cc1-c1cc(C(=O)NC2CCCCC2)[nH]n1	nt	14.6µM*	nt	nt	?
Cc1ccc(CN2C(=O)N/C(=C\c3cccn3-c3cccc(C(=O)O)c3)C2=O)cc1	-6.2%	7.31µM*	?	0.0%	8.2µM*
CCCCn1c(=O)n(-c2ccc(Br)cc2F)c(=O)c2c3c(sc21)CN(C(C)=O)CC3	nt	?	nt	-1.0%	?
O=C/C=C/c1c(-c2ccccc2)cc2oc3ccccc3cc1-2	?	18.4µM*	?	nt	?
COc1ccc2c(CN3CCN(c4ccccc4OC)CC3)cc(=O)oc2c1	nt	14.6µM*	nt	nt	?
CCOC(=O)c1ccc(NC(=O)c2ccc(C)c(S(=O)(=O)N3CCOCC3)c2)cc1	?	23.1µM*	5.6%	5.0%	?
COc1ccc2cc(C(C)C(=O)NC3CCC(O)CC3)ccc2c1 (stereo not given)	0.6%	-11.8%	0.0%	nt	18.9%
CC(=O)Nc1cccc(-c2ccnc3c2CC(C(=O)Nc2ccc(F)c(Cl)c2)O3)c1 (stereo not given)	nt	18.4µM*	nt	nt	18.4µM*
CCCCN(CCCC)S(=O)(=O)c1ccc(NC(=O)c2ccc([N+](=O)[O-])cc2Cl)cc1	-15.7%	20.6µM*	-36.1%[10 µM]	2.3%	?
CSc1cccc(NC(=S)NC(=O)c2cccnc2)c1	11.2µM*	-18.7%	10µM*	nt	-25.8%
COc1ccc(-n2c(-c3cccc(F)c3)nc3c(cnn3-c3ccc(C)cc3)c2=O)cc1	nt	25.9µM*	nt	-2.3%	18.4µM*
COc1ccc(NC(=O)C2(C)Cc3c(-c4cccc(C(F)(F)F)c4)ccnc3O2)cn1 (stereo not given)	nt	2.91µM*	nt	nt	5.17µM*
Cc1cccc(Nc2ncccc2C(=O)NCc2cccs2)c1C	10.8%	-24.6%	-7.8%	2.1%	-2.4%
CCOCC	-7.3%	nt	-5.0%	2.3%	nt
CCCCCC/C(C)=C1/SC(=S)NC1=O	-18.7%	-6.8%	15.8µM*	-1.0%	4.3%
